Experimental data published in PubChem BioAssay AID1259421 (Broad Institute, 2018).
“And” between values parts separate entries of the source, which are not always exact repeats. Equal entries are not always repeated. Hit rate of the full screen: of about 6,400 compounds, about 610 (9.5%) were called active. Cut-off read from the data, not from the text of the source: active = activity change below about -70%; inconclusive = no clear call, values can overlap the other calls; inactive = above that. The list comes from a sample in which actives are over-represented; it also holds similar structures and randomly drawn compounds. More than one record can exist for a structure, and the calls need not agree. Where a SMILES comes first, the peptide text is derived from it.

Experiment: T. gondii ME49Luc in HeLa cells, luciferase assay, 72 h, no IFN-y (AID 1259421)
Details: stronger effect = lower value, concentration not given here

| Compound | activity change, negative = inhibition |
| --- | --- |
| COC1C(O)C(CO)OC1n1cnc2c(NC3CCCCC3)ncnc21 (configuration not stated) | 10.5% (inactive) |
| O=C(CCCS)NC1CCN(C(=O)COc2ccc(Cl)cc2Cl)CC1 | -3% (inactive) |
| CCOC(=O)C1=CC2(CC)CCCN3CCc4c(n1c1ccccc41)C32 (configuration not stated) | 23.3% (inactive) |
| O=C(O)CCCNC(=O)c1cccnc1 | 23.7% (inactive) |
| COc1cc(CCC(C)=O)ccc1O | 7.65% (inactive) |
| CC(=O)OCCN1C(=O)c2c(C)nc3ccc(S(=O)(=O)N4CCOCC4)cc3c2C1=O | -1.17% (inactive) |
| Cc1cc(-c2ccc(CC(=O)Nc3ccc(-c4cccnc4)cc3)cc2)ccn1 | 6.98% (inactive) |
| CC(SC(=O)c1cccs1)C(=O)NCC(=O)O (configuration not stated) | 13% (inactive) |
| C[C@]12CCC3c4ccc(O)cc4CCC3C1C[C@@H](O)[C@@H]2O (some centres not stated) | -4.22% (inactive) |
| NC(N)=NCC1COC2(CCCCC2)O1 (configuration not stated) | -1.54% (inactive) |
| c1ccc(Oc2nc(NC3CCCCC3)c3[nH]cnc3n2)cc1 | -6.74% (inactive) |
| COc1cc(-c2ncn(/C=C\C(=O)OC(C)C)n2)cc(C(F)(F)F)c1 | -86.8% (active) |
| CCOc1ccc(Cc2cc([C@@]34OC[C@@](CO)(O3)[C@@H](O)[C@H](O)[C@H]4O)ccc2Cl)cc1 | 12.2% (inactive) |
| COc1cc2c(cc1-c1c(C)noc1C)ncc1[nH]c(=O)n([C@H](C)c3ccccn3)c12 | -91.9% (active) |
| CC(=O)N[C@H]1CSSC[C@@H](C(N)=O)NC(=O)[C@H](C(C)C)NC(=O)[C@H](C)NC(=O)[C@H](Cc2cnc[nH]2)NC1=O | -4.46% (inactive) |
| O=C(O)c1ccc2c(c1)nc(Nc1cccc(Cl)c1)c1ccncc12 | -81.6% (active) |
| COc1c(C)c2c(c(O)c1C/C=C(/C)CCC(=O)O)C(=O)OC2 | -79.6% (active) |
| CN(CCc1ccc(Cl)c(Cl)c1)CC(O)COc1ccc(NS(C)(=O)=O)cc1 (configuration not stated) | -4.31% (inactive) and -8.47% (inactive) |
| NC(=O)C1CCCN1C(=O)C(Cc1cnc[nH]1)NC(=O)C1CCC(=O)N1 (configuration not stated) | 2.14% (inactive) |
| Cc1ccc(S(=O)(=O)c2ccc([N+](=O)[O-])o2)cc1 | 10.8% (inactive) |
| C[n+]1cccc(C(=O)O)c1 | 14.5% (inactive) |
| CC(C)CC1C(=O)N2CCC[C@H]2C2(O)O[C@](NC(=O)C3C=C4c5cccc6[nH]c(Br)c(c56)C[C@H]4N(C)C3)(C(C)C)C(=O)N12 (some centres not stated) | -3.42% (inactive) |
| COc1ccc(C[C@H](C)NC[C@@H](O)c2ccc(O)c(NC=O)c2)cc1 | 14.6% (inactive) and 0.747% (inactive) |
| CC(=O)N1CCN(CCOc2ccc(C3CCN(C4=Nn5c(nnc5C(F)(F)F)CC4)CC3)cc2)CC1 | 7.85% (inactive) |

| Compound | activity change, negative = inhibition |
| --- | --- |
| NC(CC(F)C(=O)O)C(=O)O (configuration not stated) | 4.86% (inactive) |
| COc1nc(N)nc2c1ncn2[C@@H]1O[C@H](CO)[C@@H](O)[C@@H]1O | -2.56% (inactive) and 14.5% (inactive) |
| OC[C@@]1(O)OC[C@@H](O)[C@@H](O)[C@@H]1O | 7.13% (inactive) |
| S=c1nc[nH]c2nc[nH]c12 | -59.8% (inactive) |
| COCC1=C(C(=O)OC(C)OC(=O)OC(C)C)N2C(=O)[C@@H](NC(=O)/C(=N/OC)c3csc(N)n3)[C@H]2SC1 (some centres not stated) | -2.51% (inactive) |
| N[C@@H](C(=O)O)C1=CCC=CC1 | -2.48% (inactive) |
| CC(C)(C)C(=O)OCOC(=O)[C@@H]1N2C(=O)[C@@H](N=CN3CCCCCC3)[C@H]2SC1(C)C | 2.97% (inactive) |
| O=c1[nH]c(=O)c2ccccc2o1 | 7.04% (inactive) and -95.9% (active) |
| C#C[C@]1(O)CCC2C3CCc4cc(OC5CCCC5)ccc4C3CC[C@@]21C (some centres not stated) | 33.4% (inactive) |
| COc1ccc(-c2oc3cc(OC)c(OC)c(OC)c3c(=O)c2OC)cc1 | -3.53% (inactive) |
| CC(C)N1c2ccccc2C(c2ccc(F)cc2)C1/C=C/C(O)CC(O)CC(=O)O (configuration not stated) | -15.2% (inactive) |
| CN1CCN(S(=O)(=O)c2ccc(-c3cnc(N)c(C(=O)Nc4cccnc4)n3)cc2)CC1 | -77.6% (active) |
| CC1(C)C(=O)C=C[C@@]2(C)C1C=C[C@]1(C)C2CC[C@@]2(C)[C@H](c3ccoc3)OC(=O)[C@H]3O[C@]321 (some centres not stated) | -89.3% (active) |
| O=C(NOCC(O)CO)c1cc(Br)c(F)c(F)c1Nc1ccc(I)cc1F (configuration not stated) | 8.99% (inactive) |
| COc1cc2c(cc1OC(C)C)[C@H](c1ccc(Cl)cc1)N(c1ccc(N(C)CC3CCC(N4CCN(C)C(=O)C4)CC3)cc1)C(=O)C2 (some centres not stated) | -56.4% (inactive) |
| O=C(O)C1CC(O)CN1 (configuration not stated) | -0.806% (inactive) |
| CC(=O)O[C@H]1C(=O)[C@@]2(C)[C@H]([C@H](OC(=O)c3ccccc3)[C@]3(O)C[C@H](OC(=O)[C@H](O)[C@@H](NC(=O)c4ccccc4)c4ccccc4)C(C)=C1C3(C)C)[C@]1(OC(C)=O)CO[C@@H]1C[C@@H]2O | -84.9% (active) and -74.8% (active) |
| CCCCC(=O)N(Cc1ccc(-c2ccccc2-c2nn[nH]n2)cc1)[C@H](C(=O)O)C(C)C | -0.624% (inactive) and 4.63% (inactive) |
| O=C(NC1CCOCC1)c1ccc(-c2cc(-c3cn[nH]c3-c3ccccn3)ccn2)cc1 | -1.45% (inactive) |
| Cc1[nH]c(/C=C2\C(=O)Nc3ccc(S(=O)(=O)N(C)c4cccc(Cl)c4)cc32)c(C)c1C(=O)N1CCN(C)CC1 | -35.8% (inactive) |
| Clc1ccc(CCC(Cn2ccnc2)Sc2c(Cl)cccc2Cl)cc1 (configuration not stated) | -83.9% (active) and -87.7% (active) |
| C#C[C@]1(O)CC[C@H]2[C@@H]3CCc4cc(O)ccc4[C@H]3CC[C@@]21C | -81.1% (active) |
| C=C1/C(=C\C=C2/CCC[C@]3(C)[C@@H]([C@H](C)/C=C/[C@H](C)C(C)(C)O)CC[C@@H]23)C[C@@H](O)C[C@@H]1O | 13.5% (inactive) |
| COc1ccc(-c2nc3ccc(C4=NNC(=O)CC4C)cc3[nH]2)cc1 (configuration not stated) | 21.8% (inactive) |

| Compound | activity change, negative = inhibition |
| --- | --- |
| NCC(=O)N[C@@H](CCC(N)=O)C(=O)O (H-Gly-Gln-OH) | 6.58% (inactive) |
| NC(=O)c1ccc(-c2nc(-c3ccc4c(c3)OCCO4)c(-c3ccccn3)[nH]2)cc1 | 25.7% (inactive) and -23.2% (inactive) |
| CC[C@@H](C(=O)C(C)[C@@H](O)[C@H](C)CCc1ccc(C)c(O)c1C(=O)O)C1OC(CC)(C2CC[C@](O)(CC)[C@H](C)O2)C[C@@H]1C (some centres not stated) | -85.8% (active) |
| CCOCCn1c(C2CCN(CCc3ccc(C(C)(C)C(=O)O)cc3)CC2)nc2ccccc21 | 20.9% (inactive) |
| Cl/C(=C/n1cncn1)c1ccc(Cl)cc1Cl | -5.43% (inactive) |
| CN(C)Cc1ccc(-c2nc3cccc4c3n2CCNC4=O)cc1 | 4.67% (inactive) |
| Cn1c(O)c(C2=c3ccccc3=NC2=O)c2ccccc21 | 13.5% (inactive) |
| CC(C)[C@H](CO)Nc1nc(Nc2ccc(C(=O)O)c(Cl)c2)c2ncn(C(C)C)c2n1 | 13% (inactive) and 1.51% (inactive) |
| Cc1ccc(O)c(N=Nc2ccccc2)n1 | 8.22% (inactive) and 3.77% (inactive) |
| CNc1cc(OC)c(C(=O)N[C@@H]2CCN(Cc3ccccc3)[C@H]2C)cc1Cl | 15.3% (inactive) |
| Cc1csc(-c2nnc(Nc3ccc(Oc4ncccc4-c4ccnc(N)n4)cc3)c3ccccc23)c1 | -85.1% (active) |
| CN(C)c1ccc(C(=C2C=CC(=[N+](C)C)C=C2)c2ccc(N(C)C)cc2)cc1 | -90.8% (active) and -81% (active) |
| Cc1ccc(C(=O)N(CCCN)[C@@H](c2nc3cc(Cl)ccc3c(=O)n2Cc2ccccc2)C(C)C)cc1 | -72.6% (active) |
| O=c1[nH]c2cc([N+](=O)[O-])c([N+](=O)[O-])cc2[nH]c1=O | 17.4% (inactive) and 5.82% (inactive) and 4.72% (inactive) |
| NCCNS(=O)(=O)c1cccc2cnccc12 | 1.67% (inactive) |
| O=C(O)c1ccc2c(c1)OCO2 | 16% (inactive) |
| O=C(O)CN(CCN(CC(=O)O)CC(=O)O)CC(=O)O | 1.89% (inactive) |
| C=CCNC1=C2C[C@@H](C)C[C@H](OC)[C@H](O)[C@@H](C)/C=C(\C)[C@H](OC(N)=O)[C@@H](OC)/C=C\C=C(/C)C(=O)NC(=CC1=O)C2=O | -56% (inactive) |
| NC(CC(=O)Nc1ccc(Oc2cc(F)c(F)cc2Br)cc1)C(=O)O (configuration not stated) | 0.0757% (inactive) |
| CC(C)C1C(=O)N(S(C)(=O)=O)[C@@H]2CCN(C(=O)/C=C/CN3CCCCC3)[C@@H]12 (some centres not stated) | 12% (inactive) |
| COc1ccc2nc(S(=O)Cc3ncc(C)c(OC)c3C)[nH]c2c1 (configuration not stated) | 29.5% (inactive) and 32.8% (inactive) and 15.1% (inactive) |
| FC(F)(F)C(F)(F)C(F)(F)C(F)(F)C(F)(F)C(F)(F)C(F)(F)C(F)(F)Br | 2.95% (inactive) |
| C[C@]12CC[C@H](O)CC1=CCC1C2CC[C@]2(C)C(n3cnc4ccccc43)=CCC12 (some centres not stated) | -67.5% (inactive) |
| C[C@@H](Oc1cc(-n2cnc3ccc(CN4CCN(C)CC4)cc32)sc1C(N)=O)c1ccccc1C(F)(F)F | -75.7% (active) |
